Experimental data taken from PubChem BioAssay AID1851 (National Center for Advancing Translational Sciences (NCATS), 2009).
Out of some 16,000 compounds screened, about 5,100 (32%) were called active. Not shown: some 25% with an inconclusive outcome. Some of the results follow. Values without a mark were called inactive. The call rests on the fitted dose curve; in most records, active means well fitted curve in the direction sought with a large enough effect; inconclusive means small, poorly fitted or top-dose-only effect, or effect the other way; inactive means no such curve, though single readings can be large or run the other way.
On the % scale 0 is the no-effect control and ±100 the full control effect.

The compounds below were run against Cytochrome P450 3A4 (Homo sapiens) (UniProt P08684) (assay: Cytochrome panel assay with activity outcomes). Details: recombinant CYP, pro-luciferin dealkylation, luminescence, p450-cyp3a4; series mostly up to 57.1 µM.
Chain of Cytochrome P450 3A4 (Homo sapiens) (P08684 whole entry, looked up): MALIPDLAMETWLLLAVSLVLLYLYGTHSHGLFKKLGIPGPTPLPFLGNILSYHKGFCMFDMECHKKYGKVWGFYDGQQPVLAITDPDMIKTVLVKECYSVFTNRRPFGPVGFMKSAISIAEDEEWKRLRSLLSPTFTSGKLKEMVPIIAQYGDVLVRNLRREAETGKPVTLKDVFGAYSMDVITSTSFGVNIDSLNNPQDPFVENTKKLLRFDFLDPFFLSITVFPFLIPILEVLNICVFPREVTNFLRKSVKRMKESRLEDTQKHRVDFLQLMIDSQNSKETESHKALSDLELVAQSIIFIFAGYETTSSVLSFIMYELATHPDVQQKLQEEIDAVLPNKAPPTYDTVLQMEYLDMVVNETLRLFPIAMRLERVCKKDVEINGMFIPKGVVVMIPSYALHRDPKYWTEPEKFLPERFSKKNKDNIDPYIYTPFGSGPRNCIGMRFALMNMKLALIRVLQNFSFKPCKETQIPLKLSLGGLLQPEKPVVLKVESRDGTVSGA
CN(Cc1ccco1)c1nc(-c2cccc(C#N)c2)nc2ccccc12 was tested, and the AC50 was 12.6 µM (active).
With CC(=O)NN1C(=O)c2ccc(Oc3cccc([N+](=O)[O-])c3)cc2C1=O the AC50 was “inactive”.
With O=C(c1ccco1)N1CCC2(CC1)CN(c1cccc(-c3ccccc3)c1)C2 the AC50 was “inactive”.
With CC12CCC(C(=O)Nc3cccc4ccccc34)(C1Br)C2(C)C (stereo not given) the AC50 was 11.2 µM (active).
For COc1ccccc1CNc1ncnc2ccc(-c3ccccc3OC)cc12, the AC50 was 6.31 µM (active).
C[C@@H](C(=O)O)c1ccc(C[C@@H]2CCCC2=O)cc1 was tested, and the AC50 was “inactive”.
O=C(Nc1ccccc1)N1CCC2(CC1)CCN(C(=O)c1csnn1)CC2 was tested, and the AC50 was “inactive”.
With CC(C)NC(=O)c1ccc2c(=O)n(Cc3ccco3)c(=S)[nH]c2c1 the AC50 was “inactive”.
For Cc1nc2c(C)cccn2c1/C(O)=C1\C(=O)C(=O)N(CCN2CCOCC2)C1c1cccs1 (stereo not given), the AC50 was “inactive”.
In the case of CN1CCN(c2ncnc3ccc(-c4ccc5c(c4)OCO5)cc23)CC1, the AC50 is reported as 7.94 µM (active).
CC(C)C(=O)N[C@H]1CCCN1C(=O)/C=C\c1ccccc1 gave an activity, negative = inhibition of -20.7% [at 11.4 µM].
COc1cccc(Cn2c(=O)cnc3cnc(Oc4cccc(Cl)c4)nc32)c1 was tested, and the AC50 was 5.01 µM (active).
For CCOc1ccc(CC(=O)Nc2sc(Cc3ccccc3)c(C)c2C(N)=O)cc1OCC, the AC50 was 20 µM (active).
O=C1[C@H]2[C@H]3[C@H](O)[C@H](O)C/C(=N/OCc4ccccc4)[C@@H]3CC[C@@H]2C(=O)N1C[C@@H]1CCCO1 showed an activity, negative = inhibition of -20.3% [at 11.4 µM].
With COc1ccc(Nc2ncc3nc(-c4cccs4)c(=O)n(Cc4cccc(OC)c4)c3n2)cc1 the AC50 was “inactive”.
For O=C(Nc1cccc(F)c1)N1CCC2(CCNCC2)CC1, the AC50 was “inactive”.
With CN(C)[C@@H]1C(=O)C(C(N)=O)=C(O)[C@]2(O)C(=O)C3=C(O)c4c(O)ccc(Cl)c4[C@H](O)[C@H]3C[C@@H]12 the AC50 was “inactive”.
With Cc1cc(OC(=O)c2ccccc2Cl)cc(=O)n1C the AC50 was “inactive”.
In the case of CCOc1ccc(NC2=NCC(=O)N2Cc2cccs2)cc1, the AC50 is reported as 17.8 µM (active).
Compound Cc1c(S(=O)(=O)O)ccc(N=Nc2c(O)c(C(=O)O)cc3ccccc23)c1Cl has an activity, negative = inhibition of 1.31% [at 11.4 µM].
For COc1ccc2[nH]cc(CCNc3ncncc3-c3ccc(C(=O)N(C)C)cc3)c2c1, the AC50 was 1 µM (active).
Compound C/C(=C\c1ccc(Cl)cc1)C(C)(C)C(=O)O has an activity, negative = inhibition of -11.2% [at 11.4 µM].
For COc1ccc(Br)c2c1C[C@H](C(=O)O)CC2, the activity, negative = inhibition was -12.7% [at 11.4 µM].
With COC(=O)[C@@]1(Cc2ccccc2)[C@H]2c3cc(C(=O)N4CCCC4)n(Cc4nc5ccccc5[nH]4)c3C[C@H]2CN1C(=O)c1ccccc1 the AC50 was 1.26 µM (active).
For COC(=O)[C@@]1(Cc2ccc(F)cc2)[C@H]2c3cc(C(=O)N4CCCC4)n(CCc4c[nH]c5ccccc45)c3C[C@H]2CN1C(=O)c1ccccc1, the AC50 was 1 µM (active).
N#Cc1c(-n2ccnc2)cccc1-n1ccnc1 was tested, and the AC50 was 2 µM (active).
In the case of Cc1nc(SCC(=O)c2cc3ccccc3oc2=O)c(C#N)c(C)c1C(=O)Nc1ccccc1, the AC50 is reported as “inactive”.
With N[C@H](C(=O)O)C1[C@H](C(=O)O)[C@H]1C(=O)O (stereo not given in full) the AC50 was “inactive”.
FC(F)(F)c1ccccc1-c1cncnc1Nc1ccccc1 was tested, and the AC50 was 0.501 µM (active).
For CN1CCN(c2ccc([N+](=O)[O-])cc2S(=O)(=O)N2CCOCC2)CC1, the AC50 was “inactive”.
For CCCn1c(/C=C/c2ccccc2)nc2ccccc21, the AC50 was 17.8 µM (active).
Cc1ccc2nc(SCc3nc4c(cnn4-c4ccccc4)c(=O)[nH]3)[nH]c2c1 was tested, and the AC50 was 10 µM (active).
In the case of O=C(O)c1ccccc1/C=N\N=C1c2ccccc2-c2ccccc21, the activity, negative = inhibition is reported as -13.2% [at 11.4 µM].
O=C(O)NCc1ccccc1 (tested in a mixture with another compound) was tested, and the activity, negative = inhibition was -3.33% [at 11.4 µM].
For O=S1(=O)C=C(SCc2cccc(Cl)c2)Nc2ccccc21, the AC50 was 2 µM (active).
OC[C@@H]1O[C@@H](n2cnc3c(NC4CCCCC4)ncnc32)[C@@H](O)[C@H]1O was tested, and the AC50 was “inactive”.
For O=C(O)c1c2ccccc2cc2ccccc12, the AC50 was “inactive”.
In the case of CCCc1ccc(Oc2cc(C)nc(N3CCOCC3)n2)cc1, the activity, negative = inhibition is reported as 28.4% [at 0.457 µM].
N#Cc1cccc(C(c2nnnn2C2CCCC2)N2CCCCCC2)c1 (stereo not given) was tested, and the AC50 was 5.01 µM (active).
For N#[N+]c1ccc(Nc2ccccc2)cc1, the activity, negative = inhibition was -10.9% [at 11.4 µM].
For CCOC(=O)c1c(NC(=O)Cn2cc([N+](=O)[O-])cn2)sc2c1CCC2, the AC50 was 10 µM (active).
For Cn1c(N)c(C(=O)CSc2ccc3c(c2)OCCO3)c(=O)n(C)c1=O, the AC50 was 5.62 µM (active).
With COc1cccc(-c2cc(NCCc3c[nH]c4ccc(OC)cc34)ncn2)c1 the AC50 was 7.94 µM (active).
N[C@@H](C(=O)O)c1ccc(C(=O)O)cc1 was tested, and the AC50 was “inactive”.
With N[C@@H](C(=O)O)c1ccc(O)c(C(=O)O)c1 the AC50 was “inactive”.
For CCCCC1(C)Nc2ccccc2-c2nc3ccccc3n21 (stereo not given), the AC50 was 7.08 µM (active).
For Cn1c(=O)n(C)c2cc(/C=N/n3cnnc3)ccc21, the activity, negative = inhibition was 2.58% [at 2.29 µM].
CC1Cc2ccccc2N1C(=O)CSCC(=O)O (stereo not given) was tested, and the AC50 was “inactive”.
In the case of COCCn1c(=O)c(-c2cc(F)cc(F)c2)nc2cnc(N3CCOCC3)nc21, the AC50 is reported as “inactive”.
COCCn1c(=O)c(-c2ccc(OC)cc2)nc2cnc(OC)nc21 was tested, and the AC50 was 15.8 µM (active).
For S=C(NCc1ccco1)N1CCN(C(c2ccccc2)c2ccccc2)CC1, the AC50 was 12.6 µM (active).
In the case of COc1ccc(/C=C/C(=O)Oc2cccc(/C=N/NC(=O)COc3c(C)cccc3C)c2)cc1, the AC50 is reported as “inactive”.
In the case of COc1ccccc1CNc1ncncc1-c1ccccc1OC, the AC50 is reported as 0.2 µM (active).
For CC(C)(C)c1ccc(C(=O)NCCC(=O)NCc2ccco2)cc1, the AC50 was 14.1 µM (active).
CN1CCc2nc(N)nc(-c3nc(N)nc4c3CN(C)CC4)c2C1 was tested, and the activity, negative = inhibition was 3.49% [at 11.4 µM].
For CC(C)CCNC1=NCCCCC1, the AC50 was “inactive”.
In the case of CC(/C=C/c1ccccc1)=N/NC(=O)CNC(=O)c1ccc2c(c1)OCO2, the AC50 is reported as 6.31 µM (active).
CCc1cc2c(=O)c(-c3nc4ccccc4n3C)c(C)oc2c(CN(CC)CC)c1O was tested, and the AC50 was “inactive”.
In the case of O=C(CCc1ccccc1)Nc1ncn[nH]1, the AC50 is reported as “inactive”.
With COc1ccc2[nH]c3c(c2c1)CN(C)CC3 the AC50 was “inactive”.
Work on O=C(O)c1[nH]c2c([N+](=O)[O-])cc([N+](=O)[O-])cc2c1C(=O)O yielded an activity, negative = inhibition of 3.73% [at 11.4 µM].
For COc1cc(=O)n(C)c2c(OC[C@@H](O)C(C)(C)O)cccc12, the AC50 was “inactive”.
In the case of Nc1c(-c2ccccc2)cnn1-c1cccc([N+](=O)[O-])c1, the AC50 is reported as 14.1 µM (active).
With COc1ccc(NC(=O)COC(=O)c2c(-c3ccccc3)noc2C)cc1 the AC50 was 7.08 µM (active).
In the case of O=C(NCc1ccccc1)C(c1cccs1)N(Cc1cccs1)C(=O)c1cnccn1 (stereo not given), the AC50 is reported as 0.891 µM (active).
